PubChem BioAssay AID1347076 (National Center for Advancing Translational Sciences (NCATS), 2019)
In all, about 400,000 compounds went through this assay and about 13,000 (3.2%) were called active. Another 18% or so got no clear call; they are omitted. This excerpt belongs to a sample that is enriched for actives. Values without a mark were called inactive. Calls follow the shape of the dose curve; as a rule, active = well fitted cell-killing curve with a large enough effect; inconclusive = small, poorly fitted or top-dose-only effect, or effect the other way; inactive = flat fitted curve, though single readings scatter.

Assay: qHTS assay for MDR1-selective chemotherapeutics: Primary screen using the drug-selected MDR subline cells KB-V1; also: nearly all actives have a fitted effect of over 60% in size
Conditions: KB-V1 MDR cells viability, CellTiter-Glo, 72 h; series mostly up to 46.1 µM; activity change, negative = cytotoxicity: at the top concentration
How it was run: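 Luminescent ATP read-out (CellTiter-Glo, 10 min) measures survival of drug-selected KB-V1 MDR cells after 72 h, 37 degrees C compound exposure. Medium: phenol-red-free DMEM, 10% FBS. Values from fitted concentration-response curves.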
% is scaled to controls: 0 for no effect and ±100 for the full control effect; potency is read from the fitted curve at half-maximal effect.

Structure (SMILES)	activity change, negative = cytotoxicity	Potency
CC(C)CNC(=O)C1(C)CCCN1C(=O)CSc1ccccc1 (centres undefined)	2.38%	–
O=C(Nc1nnc(C2CC2)s1)c1cc(Cl)sc1Cl	13.8%	–
CCC1(C(=O)c2ccccc2)C(c2cccc([N+](=O)[O-])c2)C1(C(=O)OC)C(=O)OC (centres undefined)	–	23.1 µM (active)
Cc1cccc(C)c1NC(=O)COC(=O)c1c(C)nn(-c2ccccc2)c1C	-18.2%	–
CCc1ccc(OC2(C)CCN(CCOc3ccc(C)cc3)C2)cc1 (centres undefined)	-11.1%	–
Cc1ccc(S(=O)(=O)N2CCOCC2)cc1C(=O)NCc1ccc(F)cc1	0.614%	–
COc1ccc(-n2nnnc2-c2nc3ccccc3s2)cc1	-7.27%	–
Cc1ccc(C=O)c([B-](F)(F)F)c1	-1.5%	–
CCc1ccc(NC(=O)CSc2nc3ccccc3c(=O)n2CCN2CCOCC2)cc1	–	8.2 µM (active)
CCc1ccc(-c2nn3c(C)nnc3s2)cc1NC(=O)c1ccc(-c2cccc(Cl)c2)o1	-9.55%	–
Cc1cccc(NC(=O)c2ccc([N+](=O)[O-])o2)c1	–	18.4 µM (active)
CC(CNC(=O)c1nnc(Cc2cccc(F)c2)o1)c1ccccc1 (centres undefined)	0%	–
Cc1occc1C(=O)Nc1nnc(C2CCCCC2)s1	–	16.4 µM (active)
Cc1noc(C)c1C(=O)N1CCC1(C)C(=O)NS(=O)(=O)c1ccc(C#N)cc1 (centres undefined)	-16.6%	–
Cc1ccc(O)c(NC(=O)c2cc(-c3ccc(F)cc3)no2)c1	0%	–
COc1ccc2[nH]c3c(C)c4cc[n+](C)cc4c(C)c3c2c1	11.5%	–
Cc1ccc(C)c(N2CCN(C(=O)C3CCC(CNS(=O)(=O)c4cccs4)CC3)CC2)c1 (centres undefined)	-23.1%	–
CCOC(=O)c1csc(NC(=O)c2ccc(S(=O)(=O)N3CCCC3)cc2)n1	14.3%	–
CCOC(=O)C1=C(c2ccccc2)Nc2ncnn2C1c1ccc(Cl)cc1 (centres undefined)	-0.799%	–
Cc1cc(C)cc(OCC(=O)NC(C)c2ccccc2)c1 (centres undefined)	-3.72%	–
CCOC(=O)N1CCN(C(=O)C[C@@H]2C[C@@]3(C(=O)OC)CC(C)(C)CC=C3N(Cc3ccco3)C2=O)CC1	-19.3%	–
CCCCCCN1CCN(C2CN(Cc3cn(Cc4ccc(F)cc4)nn3)S(=O)(=O)C2)CC1 (centres undefined)	14.9%	–
Cc1ccc(F)cc1NC(=O)N1CCCN(c2ccc(C(F)(F)F)cn2)CC1	–	20.6 µM (active)
CCCOc1ccccc1C1CC(=O)Nc2cc3c(cc21)OCO3 (centres undefined)	–	4.61 µM (active)
O=C1c2ccccc2-c2ccccc2NC1O (centres undefined)	4.64%	–

Structure (SMILES)	activity change, negative = cytotoxicity	Potency
COc1ccc(S(=O)(=O)Nc2ccc3oc(C)c(C(C)=O)c3c2)cc1	–	2.59 µM (active)
O=C(CCCN1C(=O)C(c2ccccc2)Oc2cccnc21)Nc1ccccc1Br (centres undefined)	-25.5%	–
OC[C@@H]1CN(C2CCCC2)C[C@H](n2cnc3c(NC4CCC4)ncnc32)O1	19.1%	–
CCCNC(=O)c1cc(C2CCCCN2C(=O)OC)on1 (centres undefined)	6.18%	–
O=C(NCCc1ccc(Cl)cc1)c1cccc(N2CCCC2=O)c1	-5.68%	–
O=Nc1c(O)cc(O)c2ccccc12	-0.874%	–
C[C@@H]1NC(=O)[C@@]2(C)[C@@H](c3ccccc3)[C@H]3COc4ccccc4[C@@H]3N2C1=O	0%	–
Cc1nn2c(=O)cc(COC(=O)CNC(=O)c3ccc(F)cc3)nc2s1	28.8%	–
O=C(Nc1ccccc1C(F)(F)F)c1nc(S(=O)(=O)Cc2ccccc2F)ncc1Cl	10.7%	–
CN(C)CCCN(C(=O)c1ccc(S(=O)(=O)N2CCCCCC2)cc1)c1nc2ccc(Br)cc2s1	–	23.1 µM (active)
O=C(CC[C@H]1O[C@@H](n2ccc(=O)[nH]c2=O)[C@H](O)[C@@H]1O)N[C@H](Cc1ccccc1)C(=O)NCc1ccco1	3.99%	–
O=S(=O)(NCC(c1ccco1)N1CCOCC1)c1cc(F)ccc1F (centres undefined)	8.46%	–
CCOc1ccccc1N(CC)C(=O)c1cc2ccc3cccnc3c2[nH]1	-16.2%	–
CC1(C(=O)O)CCCN(C(=O)/C=C/c2ccccc2)C1 (centres undefined)	3.16%	–
COc1ccc(NC(=O)C(c2ccncc2)n2c(=O)c(-c3cc4ccccc4[nH]3)nc3ccccc32)cc1 (centres undefined)	-0.812%	–
OCCc1ccc(NCCc2ccco2)cc1	20.5%	–
Cn1cccc1/C=N/NC(=O)c1ccc(OC(F)(F)C(F)F)cc1	13.2%	–
O=C(COc1ccccc1F)Nc1nc(-c2ccccn2)cs1	–	4.61 µM (active)
O=C1NC[C@H](Cc2ccc(O)cc2)N(C[C@@H]2CCCN2C[C@H](Cc2ccccc2)N2C[C@H](Cc3ccccc3)N(CC3CCCCC3)C(=O)C2=O)C1=O	-5.11%	–
O=C(CN1CCCCCC1)Nc1ccc(S(=O)(=O)N2CCCCC2)cc1	-21.5%	–
CN(c1cccc(NC(=O)Nc2ccc(Cl)cc2)c1)S(C)(=O)=O	-4.54%	–
Oc1ccccc1-c1nc2ccc(Cl)cn2c1Nc1ccc2c(c1)OCCO2	0.195%	–
c1cc(-c2ccc3[nH]ccc3c2)n2ccnc2c1	0%	–
CC(C)CC(=O)N=C1SC2CS(=O)(=O)CC2N1CCc1ccccc1 (centres undefined)	–	13 µM (active)
